miR-122 inh: raises miR-122 sensor activity in Huh7 cells | AID 623901 | Huh7 psiCHECK-miR122 Renilla luciferase sensor, 48 h | activation, % at 12.5 µM | actives 0.14% (n = 340,000);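 active = mean activation of 30% or more, with every replicate also reaching 30%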;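 also: 0% = median of neutral control wells and 100% = median of positive control wells; higher luciferase signal means stronger suppression of miR-122 activity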
An asterisk follows results filed as active. This is one part of a sample in which hits are shown more often than they occur.

SMILES	miR-122 inh
COc1cccc(-c2ccc3c(c2)O[C@H](CN(C)C(=O)C2CCCCC2)[C@@H](C)CN([C@@H](C)CO)S3(=O)=O)c1	-41
CCC(=O)N(C)C[C@H]1Oc2ncc(-c3cccc(OC)c3)cc2C(=O)N([C@@H](C)CO)C[C@@H]1C	2
COc1cccc(OCc2cc(/C=N/Nc3ccc(C(=O)O)cc3)ccc2OC)c1	47*
O=C(COc1cccc2ccccc12)Nc1nc2ccccc2[nH]1	32*
Cc1ccc(S(=O)(=O)NCCN2CCOCC2)c(C)c1C	-92
COc1ccc(NC(=O)N(C)C[C@@H]2Oc3ncc(-c4cccc(F)c4)cc3C(=O)N([C@H](C)CO)C[C@@H]2C)cc1	5
Cc1cc(C)cc(NC(=O)c2ccc(CSc3nnc(C)s3)cc2)c1	34*
C[C@@H]1CN([C@H](C)CO)C(=O)c2cc(C#Cc3ccccn3)cnc2O[C@@H]1CN(C)C(=O)c1cnccn1	5
Cc1ccc(S(=O)(=O)N(C)C[C@H]2Oc3cc(C#CC4CCCC4)ccc3S(=O)(=O)N([C@@H](C)CO)C[C@H]2C)cc1	-61
C[C@@H]1CN([C@@H](C)CO)C(=O)c2cc(-c3ccc(F)cc3)cnc2O[C@@H]1CN(C)Cc1cccnc1	-51
CC(C)CC#Cc1ccc2c(c1)O[C@H](CN(C)C(=O)c1cnccn1)[C@H](C)CN([C@H](C)CO)S2(=O)=O	39*
O=C(Cc1cccs1)Nc1ccc(S(=O)(=O)N2CCCCC2)cc1	-132
CNC[C@@H]1Oc2cc(C#Cc3cccc(F)c3)ccc2S(=O)(=O)N([C@@H](C)CO)C[C@H]1C	2
C[C@@H]1CN([C@@H](C)CO)C(=O)c2cccc(NC(=O)c3ccncc3)c2O[C@@H]1CN(C)C	-112
CC(C)Oc1ccc(CNCCC2(C(C)C)CCOC(C)(C)C2)cc1 (stereo not drawn)	71*
C[C@H]1CN([C@@H](C)CO)C(=O)c2cc(-c3cncnc3)cnc2O[C@H]1CN(C)Cc1ccncc1	3
Cc1ccc(-c2cnc3c(c2)C(=O)N([C@@H](C)CO)C[C@@H](C)[C@H](CN(C)C(=O)c2ccncc2)O3)cc1	1
COCC#Cc1ccc2c(c1)O[C@@H](CN(C)C(=O)COC)[C@@H](C)CN([C@@H](C)CO)S2(=O)=O	0
Nc1ccc(Oc2ccc(Br)cc2)cc1	35*
C[C@H]1CN([C@@H](C)CO)C(=O)c2cc(C#CCc3ccccc3)cnc2O[C@@H]1CN(C)Cc1cccc(C(=O)O)c1	0
C[C@H](CO)N1C[C@H](C)[C@H](CN(C)S(C)(=O)=O)Oc2ncc(-c3cccnc3)cc2C1=O	-7
COc1cccc(C(=O)Nc2ccc3c(c2)C(=O)N(C)[C@H]2CC[C@H](CC(=O)NCc4ccc(F)cc4)O[C@@H]2CO3)c1	53*
CCN(CC)CCNc1nc(-c2ccccc2)nnc1C(F)(F)F	44*
CC(C(=O)OCC(=O)Nc1ncc(Cl)cc1Cl)N1C(=O)c2ccccc2C1=O (stereo not drawn)	36*
CCCNC(=O)N(C)C[C@H]1Oc2ncc(C#CCC(C)C)cc2C(=O)N([C@H](C)CO)C[C@@H]1C	-2
SMILES	miR-122 inh
COCC#Cc1cnc2c(c1)C(=O)N([C@H](C)CO)C[C@@H](C)[C@H](CN(C)S(=O)(=O)c1cccc(OC)c1)O2	2
COc1cccc(NC(=O)N(C)C[C@@H]2Oc3cc(C#Cc4ccccc4)ccc3S(=O)(=O)N([C@H](C)CO)C[C@@H]2C)c1	4
C[C@@H]1CN([C@H](C)CO)S(=O)(=O)c2ccc(C#Cc3ccccc3F)cc2O[C@H]1CN(C)C(=O)Cc1ccccc1	1
C[C@H](CO)N1C[C@H](C)[C@@H](CN(C)C(=O)Cc2ccccc2)Oc2cc(C#Cc3ccccc3F)ccc2S1(=O)=O	-18
C/C=C/c1ccc2c(c1)O[C@H](CN(C)C(=O)Nc1ccc(OC)cc1)[C@@H](C)CN([C@@H](C)CO)S2(=O)=O	-21
C[C@H]1CN([C@@H](C)CO)S(=O)(=O)c2ccc(C#Cc3cccnc3)cc2O[C@@H]1CN(C)CC1CCOCC1	-3
CCS(=O)(=O)Nc1ccc2c(c1)C(=O)N(C)C[C@@H](OC)[C@@H](C)CN[C@H](C)CO2	-1
C[C@H](CO)N1C[C@H](C)[C@H](CN(C)Cc2ccccc2F)Oc2ncc(/C=C/c3ccccc3)cc2C1=O	-3
NC(=O)c1cn(-c2ccccc2)nc1-c1cc2ccccc2oc1=O	77*
COCC(=O)Nc1ccc2c(c1)OC[C@@H](C)NC[C@@H](C)[C@@H](OC)CN(C)C2=O	0
C[C@H](CO)N1C[C@H](C)[C@@H](CN(C)C(=O)c2ccccc2)Oc2cc(/C=C/c3ccccc3)ccc2S1(=O)=O	-13
CCC(=O)N(C)C[C@@H]1Oc2ncc(-c3cccc(OC)c3)cc2C(=O)N([C@H](C)CO)C[C@H]1C	8
COCC#Cc1cnc2c(c1)C(=O)N([C@@H](C)CO)C[C@@H](C)[C@H](CN(C)C(=O)Nc1c(C)noc1C)O2	5
Cc1ccc(-c2cnc3c(c2)C(=O)N([C@H](C)CO)C[C@@H](C)[C@@H](CN(C)C(=O)Cc2cccnc2)O3)cc1	1
C[C@H]1CN([C@@H](C)CO)C(=O)c2cc(C#Cc3ccccc3F)cnc2O[C@H]1CN(C)C(=O)Cc1ccncc1	0
COc1ccc(C#Cc2cnc3c(c2)C(=O)N([C@H](C)CO)C[C@@H](C)[C@@H](CN(C)CC2CCCC2)O3)cc1	8
COc1cccc(-c2cnc3c(c2)C(=O)N([C@@H](C)CO)C[C@H](C)[C@H](CN(C)C(=O)CC2CC2)O3)c1	4
C[C@H]1CN([C@@H](C)CO)C(=O)c2cc(/C=C/c3ccccc3)cnc2O[C@@H]1CN(C)C(=O)Nc1ccccc1F	0
COc1ccc(S(=O)(=O)N(C)C[C@H]2Oc3cc(-c4ccccc4OC)ccc3S(=O)(=O)N([C@H](C)CO)C[C@H]2C)cc1	-19
CN1C(=O)c2cc(NC(=O)c3ccc(C(F)(F)F)cc3)ccc2OC[C@@H]2O[C@@H](CC(=O)NC3Cc4ccccc4C3)CC[C@@H]21	55*
CO[C@@H]1CN(C)C(=O)c2ccc(NC(=O)c3ccccc3)cc2OC[C@H](C)N(C)C[C@@H]1C	-3
C[C@H]1CN([C@@H](C)CO)S(=O)(=O)c2ccc(-c3cccc(C#N)c3)cc2O[C@H]1CN(C)Cc1ccccn1	6
C[C@@H]1CN([C@@H](C)CO)S(=O)(=O)c2ccc(Br)cc2O[C@H]1CN(C)Cc1cccc(F)c1	7
COc1ccc(S(=O)(=O)N(C)C[C@@H]2Oc3cc(-c4ccccc4OC)ccc3S(=O)(=O)N([C@@H](C)CO)C[C@H]2C)cc1	0
C[C@@H]1CN([C@H](C)CO)S(=O)(=O)c2ccc(C#Cc3ccccc3)cc2O[C@H]1CN(C)S(=O)(=O)c1ccccc1F	-3
CCC(=O)N1C[C@@H](C)[C@H](OC)CN(C)C(=O)c2ccc(NC(=O)C3CCCCC3)cc2OC[C@@H]1C	2
COc1ccccc1C#Cc1ccc2c(c1)O[C@@H](CN(C)Cc1cncnc1)[C@@H](C)CN([C@@H](C)CO)S2(=O)=O	4
CC(C)C#Cc1cnc2c(c1)C(=O)N([C@H](C)CO)C[C@H](C)[C@@H](CN(C)C(=O)c1ccccc1)O2	3
COCC(=O)Nc1ccc2c(c1)C(=O)N(C)[C@@H]1CC[C@H](CC(=O)N3CCc4ccccc4C3)O[C@H]1CO2	37*
C[C@@H]1CN([C@@H](C)CO)C(=O)c2cc(-c3cccc(C(=O)N(C)C)c3)cnc2O[C@@H]1CN(C)C(=O)Cc1ccccn1	0

Compound activity (PubChem BioAssay)
